# Laboratory results taken from PubChem BioAssay.
# Key:
# [1] = test system: Human papillomavirus type 1a protein E7 (residues 44-93); experiment: small molecules binding HPV E7 44-93 – biochemical, small-molecule microarray, residues 44-93, 635 nm fluorescence, primary screen (AID 1108); settings: fluorescence 635 nm, higher = more signal;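 note: E7 fragment applied at 1 µg/mL in TBST for 1 h at 4 C; score combines spot fluorescence with its signal to noise ratio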
# [2] = hepatitis C replication reporter changes, two-sided – Huh7 cells, luciferase reporter, HCV replication inhibitor project, primary screen (AID 1109); settings: Huh7 HCV replicon luciferase reporter, 48 h; higher = more signal;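 note: huh7 hepatoma cells harbouring a luciferase neomycin HCV replicon reporter; luciferase luminescence as measure of HCV replicon replication; test concentration not given here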
# [3] = target: Left-right determination factor 2 (Homo sapiens) (UniProt O00292); experiment: small molecules binding LEFTY2 protein – biochemical, small-molecule microarray, 635 nm fluorescence scan, primary screen (AID 1110); settings: higher = more signal
# [4] = target: Calmodulin-1 (Homo sapiens) (UniProt P0DP23); experiment: small molecules binding calmodulin-1 with EGTA – biochemical, small-molecule microarray, Cy5-labelled CALM1, profiling panel (AID 1111); settings: Cy5-CALM1 binding fluorescence, higher = more signal;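 note: labelled calmodulin applied in Tris saline Tween buffer holding calcium plus EGTA and DTT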
# [5] = target: Calmodulin-1 (Homo sapiens) (UniProt P0DP23); experiment: small molecules binding Ca-loaded calmodulin-1 – biochemical, small-molecule microarray, Cy5-labelled CALM1, plus calcium, artefact control for SMM control-protein annotation, profiling panel (AID 1112); settings: Cy5-CALM1 binding fluorescence, higher = more signal;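 note: score merges spot fluorescence with signal to noise from triplicate slides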
# [6] = probe aWnt5a binding to arrayed compounds – biochemical, biotinylated probe, 635/667 nm fluorescence, primary screen (AID 1113); settings: small-molecule microarray, higher = more signal;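 note: score merges 667 nm fluorescence intensity with signal-to-noise per printed feature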
# [7] = probe aShh binding to arrayed compounds – biochemical, biotinylated probe, 635/667 nm fluorescence, primary screen (AID 1114); settings: small-molecule microarray, higher = more signal;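 note: probe is biotin-labelled aShh protein from a stem cell growth factor screen; measures binding of labelled protein to compounds printed on the slide; score merges feature fluorescence at 667 nm with signal-to-noise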
# [8] = probe aNog binding to arrayed compounds – biochemical, biotinylated probe, 635/667 nm fluorescence, primary screen (AID 1115); settings: small-molecule microarray, higher = more signal;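 note: probe is biotinylated aNog protein used at 0.15 µg/mL for 1 h at 4 C; z-score combines 667 nm fluorescence of each spot with its signal to noise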
# [9] = target: Torsin-1A-interacting protein 1 (Homo sapiens) (UniProt Q5JTV8); experiment: compound microarray binding of lysate hLAP1 – cell lysate, small-molecule microarray, COS7 lysate, 635/667 nm fluorescence, primary screen (AID 1116); settings: 635 nm fluorescence, higher = more signal
# [10] = target: Alpha-bungarotoxin (Bungarus multicinctus) (UniProt P60615); experiment: compounds binding labelled alpha-BTX control protein – biochemical, small-molecule microarray, Alexa647 label, 635/667 nm fluorescence, artefact control for SMM control protein annotation, profiling panel (AID 1117); settings: alpha-BTX-A647 binding fluorescence, higher = more signal
# Sequence of Alpha-bungarotoxin (Bungarus multicinctus) (P60615 whole entry, looked up): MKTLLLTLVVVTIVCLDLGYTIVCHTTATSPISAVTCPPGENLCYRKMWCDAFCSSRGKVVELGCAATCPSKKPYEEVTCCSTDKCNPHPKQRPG
# Sequence of Left-right determination factor 2 (Homo sapiens) (O00292 whole entry, looked up): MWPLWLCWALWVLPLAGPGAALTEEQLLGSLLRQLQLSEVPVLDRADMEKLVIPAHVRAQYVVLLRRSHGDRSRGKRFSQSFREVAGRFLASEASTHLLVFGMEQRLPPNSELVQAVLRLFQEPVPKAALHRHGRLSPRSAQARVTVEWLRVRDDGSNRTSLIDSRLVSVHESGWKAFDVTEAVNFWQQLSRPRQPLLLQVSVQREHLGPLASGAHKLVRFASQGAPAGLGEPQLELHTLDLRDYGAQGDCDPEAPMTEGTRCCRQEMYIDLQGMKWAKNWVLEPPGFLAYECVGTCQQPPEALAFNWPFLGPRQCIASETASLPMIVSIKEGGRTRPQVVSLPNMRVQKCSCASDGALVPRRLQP
# Sequence of Torsin-1A-interacting protein 1 (Homo sapiens) (Q5JTV8 whole entry, looked up): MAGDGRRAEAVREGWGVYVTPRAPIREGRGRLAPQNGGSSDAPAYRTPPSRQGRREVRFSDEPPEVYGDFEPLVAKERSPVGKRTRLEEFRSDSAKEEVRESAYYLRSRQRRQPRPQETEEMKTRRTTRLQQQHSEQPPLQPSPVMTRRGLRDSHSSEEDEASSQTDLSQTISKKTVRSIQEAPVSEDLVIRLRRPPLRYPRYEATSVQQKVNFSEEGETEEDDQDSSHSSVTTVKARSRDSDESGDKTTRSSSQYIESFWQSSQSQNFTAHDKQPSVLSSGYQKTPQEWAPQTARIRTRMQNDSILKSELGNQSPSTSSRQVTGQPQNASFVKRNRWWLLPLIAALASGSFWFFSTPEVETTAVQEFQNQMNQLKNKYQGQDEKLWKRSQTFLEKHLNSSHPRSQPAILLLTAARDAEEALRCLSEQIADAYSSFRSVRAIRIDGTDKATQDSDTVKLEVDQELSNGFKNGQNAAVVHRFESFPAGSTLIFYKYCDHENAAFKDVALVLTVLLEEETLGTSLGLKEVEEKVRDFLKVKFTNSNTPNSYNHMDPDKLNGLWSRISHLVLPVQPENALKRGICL
smiles,measurement,setting,value
Cc1ccc(C2CC=C(C(=O)O)CN2S(=O)(=O)c2ccc(C)cc2)cc1 (stereo not given),composite z-score,[1],1.35
same,z-score,[2],0.602
same,composite z-score,[3],-0.403
same,composite z-score,[4],0.189
same,composite z-score,[5],0.15
same,composite z-score,[6],0.0018
same,composite z-score,[7],-0.271
same,composite z-score,[8],0.241
same,composite z-score,[9],0.743
same,composite z-score,[10],0.802
COC(=O)c1c(CC[C@@H](CO)NC(=O)N[C@H](Cc2ccccc2)Cn2cc(-c3ccccc3N)nn2)oc(C(C)=O)c1C(=O)OC,composite z-score,[1],0.734
same,z-score,[2],-1.35
same,composite z-score,[3],-0.104
same,composite z-score,[4],-0.0936
same,composite z-score,[5],-0.656
same,composite z-score,[6],-0.001
same,composite z-score,[7],0.0326
same,composite z-score,[8],1.12
same,composite z-score,[9],1.54
same,composite z-score,[10],0.57
COCC1=C2[C@@H](CCc3ccccc3)OB(O)C[C@@H]2n2c(=O)n(-c3ccccc3)c(=O)n2C1,composite z-score,[1],-0.289
same,z-score,[2],0.332
same,composite z-score,[3],0.26
same,composite z-score,[4],-0.455
same,composite z-score,[5],-0.438
same,composite z-score,[6],-0.158
same,composite z-score,[7],-0.304
same,composite z-score,[8],-0.213
same,composite z-score,[9],0.152
same,composite z-score,[10],-0.148
C#CCCCON=C1C[C@@H](O)[C@@H](O)[C@@H]2[C@@H]3C(=O)N([C@@H](C)c4ccccc4)C(=O)[C@@H]3CC[C@H]12,composite z-score,[1],0.207
same,z-score,[2],-0.638
same,composite z-score,[3],0.45
same,composite z-score,[4],0.0505
same,composite z-score,[5],-0.602
same,composite z-score,[6],0.0354
same,composite z-score,[7],0.0796
same,composite z-score,[8],-0.285
same,composite z-score,[9],0.418
same,composite z-score,[10],0.375
CCOC(=O)[C@H](Cc1ccccc1)NC(=O)CCC1CC(OC(=O)NCCc2ccc(F)cc2)CC2(CCCC(COC(=O)NCC(c3ccccc3)c3ccccc3)O2)O1 (stereo not given in full),composite z-score,[1],1.33
same,z-score,[2],0.0395
same,composite z-score,[3],0.414
same,composite z-score,[4],0.53
same,composite z-score,[5],-0.658
same,composite z-score,[6],-0.124
same,composite z-score,[7],-0.0146
same,composite z-score,[8],-0.0496
same,composite z-score,[9],2.49
same,composite z-score,[10],0.0051
O=C1CCCC=C1C(O)CCOCc1ccccc1 (stereo not given),composite z-score,[1],-0.649
same,z-score,[2],0.939
same,composite z-score,[3],0.408
same,composite z-score,[4],-0.314
same,composite z-score,[5],-0.605
same,composite z-score,[6],-0.0735
same,composite z-score,[7],-0.209
same,composite z-score,[8],-0.0236
same,composite z-score,[9],0.266
same,composite z-score,[10],0.129
O=C1[C@H]2[C@H]3[C@H](O)[C@H](O)CC(=NOC[C@@H](O)COCc4ccco4)[C@@H]3CC[C@H]2C(=O)N1c1ccc(F)cc1F,composite z-score,[1],0.427
same,z-score,[2],0.199
same,composite z-score,[3],0.74
same,composite z-score,[4],-0.616
same,composite z-score,[5],-1.01
same,composite z-score,[6],-0.0792
same,composite z-score,[7],-0.13
same,composite z-score,[8],-0.236
same,composite z-score,[9],0.515
same,composite z-score,[10],-0.255
CC(CCN1CCCCc2nc(C)c(C)cc21)=NOC(C)CN1CCCc2nc(C)c(C)cc21 (stereo not given),composite z-score,[1],1.2
same,z-score,[2],-0.974
same,composite z-score,[3],1.12
same,composite z-score,[4],1.09
same,composite z-score,[5],-0.573
same,composite z-score,[6],0.298
same,composite z-score,[7],1.25
same,composite z-score,[8],0.578
same,composite z-score,[9],1.13
same,composite z-score,[10],2.07
CCN1C(=O)[C@H]2[C@H]3[C@H](O)[C@H](O)CC(=NOC(C)CN4CCCCc5nc(C)c(C)cc54)[C@@H]3CC[C@H]2C1=O (stereo not given in full),composite z-score,[1],-0.504
same,z-score,[2],-1.17
same,composite z-score,[3],0.905
same,composite z-score,[4],-2.14
same,composite z-score,[5],-1.31
same,composite z-score,[6],-0.184
same,composite z-score,[7],0.0796
same,composite z-score,[8],-0.0489
same,composite z-score,[9],-0.401
same,composite z-score,[10],-0.294
CC(=O)OC[C@H]1O[C@H](CCON=C(C)CCC(=O)OC[C@H]2O[C@H](C#Cc3ccccc3)C=C[C@@H]2Oc2ccc(C)cc2)C=C[C@@H]1OC(C)=O,composite z-score,[1],-0.187
same,z-score,[2],-0.0572
same,composite z-score,[3],0.977
same,composite z-score,[4],-0.367
same,composite z-score,[5],-0.5
same,composite z-score,[6],-0.131
same,composite z-score,[7],-0.138
same,composite z-score,[8],-0.423
same,composite z-score,[9],0.245
same,composite z-score,[10],1.24
O=C1[C@H]2[C@H]3[C@H](O)[C@H](O)CC(=NOC[C@@H](O)COCc4ccco4)[C@H]3CC[C@H]2C(=O)N1Cc1ccc2c(c1)OCO2,composite z-score,[1],-0.532
same,z-score,[2],-0.385
same,composite z-score,[3],1.37
same,composite z-score,[4],-1.37
same,composite z-score,[5],-2.03
same,composite z-score,[6],-0.119
same,composite z-score,[7],-0.349
same,composite z-score,[8],-0.278
same,composite z-score,[9],0.13
same,composite z-score,[10],-0.147
CCOC(=O)C1=CCC(c2cc3ccccc3[nH]2)NC1 (stereo not given),composite z-score,[1],-0.192
same,z-score,[2],-0.312
same,composite z-score,[3],0.208
same,composite z-score,[4],-0.219
same,composite z-score,[5],0.19
same,composite z-score,[6],0.0438
same,composite z-score,[7],0.204
same,composite z-score,[8],0.562
same,composite z-score,[9],0.97
same,composite z-score,[10],0.864
COC(=O)[C@H]1COC(c2ccc(OCCCO)cc2)=N1,composite z-score,[1],-1.8
same,z-score,[2],0.592
same,composite z-score,[3],-0.365
same,composite z-score,[4],-0.545
same,composite z-score,[5],0.662
same,composite z-score,[6],0.0108
same,composite z-score,[7],-0.276
same,composite z-score,[8],0.221
same,composite z-score,[9],1.94
same,composite z-score,[10],-0.373
O=C1C[C@@H](O)[C@@H](O)[C@@H]2[C@@H]3C(=O)N(Cc4ccc5c(c4)OCO5)C(=O)[C@@H]3CC[C@@H]12,composite z-score,[1],-0.0301
same,z-score,[2],-0.644
same,composite z-score,[3],0.796
same,composite z-score,[4],-0.504
same,composite z-score,[5],-0.56
same,composite z-score,[6],-0.0405
same,composite z-score,[7],0.0278
same,composite z-score,[8],-0.239
same,composite z-score,[9],0.441
same,composite z-score,[10],0.0541
C/C=C\[C@@H](NCc1ccccc1Br)[C@@H](O)Cc1ccccc1,composite z-score,[1],-0.594
same,z-score,[2],-3.08
same,composite z-score,[3],-0.472
same,composite z-score,[4],-0.64
same,composite z-score,[5],0.0924
same,composite z-score,[6],-0.12
same,composite z-score,[7],-0.291
same,composite z-score,[8],-0.18
same,composite z-score,[9],-0.541
same,composite z-score,[10],-0.791
C[C@@H]1C=CCC(=O)OC[C@H](C)C(=O)N2CCC[C@H]2C(=O)OC1,composite z-score,[1],0.685
same,z-score,[2],-1.06
same,composite z-score,[3],0.851
same,composite z-score,[4],-0.725
same,composite z-score,[5],-1.26
same,composite z-score,[6],-0.22
same,composite z-score,[7],0.0188
same,composite z-score,[8],0.0419
same,composite z-score,[9],0.96
same,composite z-score,[10],-0.285
CC(C)N1CC=CC23O[C@@H]4C=CCCOC(=O)C4[C@H]2C(=O)N(CCCCCCO)[C@@H]3C1=O (stereo not given in full),composite z-score,[1],-0.558
same,z-score,[2],-0.845
same,composite z-score,[3],-1.39
same,composite z-score,[4],-0.0847
same,composite z-score,[5],0.749
same,composite z-score,[6],-0.252
same,composite z-score,[7],-0.221
same,composite z-score,[8],0.0432
same,composite z-score,[9],-0.423
same,composite z-score,[10],-0.866
